# Measured values taken from PubChem BioAssay.
# Measured potencies and affinities stand elsewhere. Unmarked numbers belong to inactive results.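 Rule for the calls: active = signal drop whose fitted half-maximal concentration is at most twice the top valid dose, in every test run; inconclusive = mixed calls across runs, poor fit, or flat 30 to 70% inhibition; inactive = wrong direction, flat within 30%, or potency beyond limit.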
# Test: cytotoxicity in PAX8-dependent RMG-1 cells, dose response, cell-based, cherry-pick (AID 687029);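 note: cells exposed to compound for 96 hours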
# Settings: RMG-1 viability, CellTiterGlo ATP luminescence, 96 h; series mostly up to 35 µM; activity change, negative = inhibition: at the top concentration
row,Compound,"activity change, negative = inhibition [%]"
1,COc1ccc(-c2sc3ccccc3c2-c2ccc(OCCN(C)C)cc2)cc1,11.8
2,COc1ccc(/C=c2/sc3n(c2=O)C(c2ccccc2OC)C2=C(N=3)c3ccccc3CC2)cc1O (centres undefined),44.7
3,Nc1nc(N)c2c(ccc3c2ccn3Cc2cccc([N+](=O)[O-])c2)n1,12.3
4,O=C(NC1=C(NC2CCS(=O)(=O)C2)C(=O)c2ccccc2C1=O)c1ccccc1 (centres undefined),14.2
5,NC1=C(Br)C(=O)c2ncccc2C1=O,24.8
6,O=C1C(=O)c2cccnc2-c2ncccc21,25.8
7,COc1ccc(-c2cc(CNc3nc(NC(C)C)nc4cc(-c5ccccc5)sc34)on2)cc1,28.7
8,CN=c1scc(-c2ccccc2F)n1/N=C/c1ccc[nH]1,20
9,Nc1ncnc2c(C3OC(CO)C(O)C3O)c[nH]c12 (centres undefined),17.2
10,N#Cc1nccnc1S(=O)(=O)c1cccs1,40.3
11,Cc1nn(-c2ccccc2)c(Cl)c1CN(C(=O)CCl)c1cccc2ccccc12,20
12,CCS(=O)(=O)c1ncc(Cl)c(C(=O)Nc2ccc(S(=O)(=O)N3CCC(C)CC3)cc2)n1,22.2
13,C[C@@H]1CN([C@@H](C)CO)C(=O)Cc2cc(NS(=O)(=O)c3ccccc3)ccc2O[C@H]1CN(C)Cc1ccc(Cl)c(Cl)c1,15
14,CCOc1ccccc1NC(=O)c1nc(S(=O)(=O)Cc2cccc(C)c2)ncc1Cl,41.1
15,Nc1nc(=S)c2ncn([C@@H]3O[C@H](CO)[C@@H](O)[C@H]3O)c2[nH]1,11.7
16,COC(=O)C1=C(C)N(Cc2cccc(C(F)(F)F)c2)C(=NCc2ccc(OC)cc2)NC1c1cccc(F)c1 (centres undefined),11.9
17,Clc1ccc(Cn2ncc3c(N4CCN(c5ccccc5)CC4)ncnc32)cc1,10.6
18,CCN1CCN(Cc2ccc(NC(=O)c3ccc(C)c(NC(=O)c4c[nH]c5cc(C(F)(F)F)ccc5c4=O)c3)cc2C(F)(F)F)CC1,30.6
19,C(=NNc1ccc2ccccc2n1)c1ccccn1,40
20,COc1ccc(N(C(=O)CCl)C(C(=O)NCCc2ccccc2)c2cccs2)cc1Cl (centres undefined),21.7

row,Compound,"activity change, negative = inhibition [%]"
1,NC(N)=NN=C(c1ccc(F)cc1)c1ccc(C(F)(F)F)cc1,43.2
2,Cc1nn(-c2ccccc2)c(Cl)c1CN(C(=O)CCl)c1ccc(Cl)cc1,22.9
3,C=C1C(=O)C23C(O)C1CCC2C12CCCC(C)(COC(C)=O)C1C(O)C3(O)OC2 (centres undefined),30.8
4,COC(=O)C1C=CC(OC2OC(COC(C)=O)C(OC(C)=O)C(OC(C)=O)C2OC(C)=O)n2c(=O)n(-c3ccccc3)c(=O)n21 (centres undefined),-4.54
5,O=C(O)c1ccc(N/N=C/c2ccc3c(c2)OCO3)cc1,63.7
6,COc1ccc(OCc2cccc(C(=O)Nn3cc([N+](=O)[O-])cn3)c2)cc1,21.6
7,Cc1cc(Br)c(OCc2ccc(C(=O)N/N=C/c3ccc[nH]3)cc2)c(Br)c1,26.7
8,CC(C)(C)OC(=O)NCCCC[C@H](NC(=O)c1[nH]cnc1C(=O)Nc1ccc(CNC(=O)OC(C)(C)C)cc1)C(=O)OC(C)(C)C,20.3
9,CN(C)CCNC(=O)c1cccc(-c2cnc3c(NC=O)cc(-c4cccc(C(F)(F)F)c4)cn23)c1,34.4
10,Cc1ccc(Cn2ccsc2=NC(=O)CCl)cc1,28.6
11,CC(=NNc1ccc2ccccc2n1)c1ccccn1,27.6
12,O=C(CCl)N=c1sccn1Cc1cccc2ccccc12,30.4
13,CCCCCCN(C(=O)CCl)c1ccccc1,23.2
14,CCC1CCCCN1S(=O)(=O)c1ccc(NC(=O)c2nc(S(C)(=O)=O)ncc2Cl)cc1 (centres undefined),40.6
15,COc1ccccc1NC(=O)c1nc(S(=O)(=O)Cc2ccccc2)ncc1Cl,35.2
16,Cc1ccc(Cl)cc1NC1=C/C(=N\S(=O)(=O)c2cccs2)c2ccccc2C1=O,24.4
17,COc1ccc(N(C(=O)CCl)C(C(=O)NCCc2ccccc2)c2cccs2)cc1 (centres undefined),-6.15
18,CCS(=O)(=O)c1ccc(N=Nc2ccc(O)c3ncccc23)c(OC)c1,15.3
19,CCOc1ccc(C(=O)O/N=C(\N)c2ccccn2)cc1,18.7
